Most compounds without a hit are left out; they make up all but 1.6% or so of the library.
KCNQ2 enhance – KCNQ2 (rat) channel potentiation | O88943 | CHO-K1 KCNQ2, FluxOR thallium flux fluorescence; active compounds read high | B-score at 10 µM | hit rate 0.54% among 310,000 | AID 2239;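 active = fluorescence ratio B-score at least 3 SD of library B-scores, with initial fluorescence B-score within 3 of them, cut at about 5.3 in these data; same plate scores as AID 2156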;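 also: B-score of peak minus minimum over baseline fluorescence ratio after K+ and Tl+ stimulus; positive B-score means potentiation of KCNQ2 with more thallium influx and brighter signal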
Target sequence (O88943 whole entry, looked up): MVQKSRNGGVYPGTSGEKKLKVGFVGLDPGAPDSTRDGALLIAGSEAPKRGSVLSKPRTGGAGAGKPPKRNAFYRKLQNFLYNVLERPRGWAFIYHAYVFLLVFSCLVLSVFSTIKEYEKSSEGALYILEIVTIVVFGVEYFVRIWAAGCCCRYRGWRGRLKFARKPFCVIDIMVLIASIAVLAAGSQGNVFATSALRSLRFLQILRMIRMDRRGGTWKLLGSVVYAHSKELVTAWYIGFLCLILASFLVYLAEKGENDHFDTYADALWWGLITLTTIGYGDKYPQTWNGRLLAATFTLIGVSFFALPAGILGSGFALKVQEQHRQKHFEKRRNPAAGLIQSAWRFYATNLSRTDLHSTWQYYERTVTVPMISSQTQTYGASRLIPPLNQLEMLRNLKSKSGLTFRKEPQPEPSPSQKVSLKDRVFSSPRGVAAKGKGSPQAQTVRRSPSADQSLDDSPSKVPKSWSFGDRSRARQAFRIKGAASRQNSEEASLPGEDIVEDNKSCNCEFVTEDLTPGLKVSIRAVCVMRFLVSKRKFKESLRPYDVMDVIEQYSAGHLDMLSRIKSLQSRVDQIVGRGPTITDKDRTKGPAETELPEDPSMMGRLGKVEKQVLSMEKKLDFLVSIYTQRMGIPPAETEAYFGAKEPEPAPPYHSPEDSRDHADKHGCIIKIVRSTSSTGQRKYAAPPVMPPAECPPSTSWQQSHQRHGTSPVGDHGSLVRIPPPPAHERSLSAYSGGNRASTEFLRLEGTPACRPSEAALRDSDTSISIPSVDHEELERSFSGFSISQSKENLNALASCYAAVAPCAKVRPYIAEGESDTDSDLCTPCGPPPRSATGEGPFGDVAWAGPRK
KCNQ2 block – blocks the rat KCNQ2 potassium channel. B-score at 10 µM. AID 2156. CHO-K1 KCNQ2, FluxOR thallium flux, 20 min; active compounds read low. hit rate 1.1% among 310,000. O88943;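 active = fluorescence ratio B-score at most minus 3 library SDs, with starting brightness B-score within 2 library SDs, cut at about -5.5 in these data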
Numbers without * were called inactive.

What do the screens show for `COc1ccc2c(c1)C(C)CC(C)(C)N2C(=O)CSc1nc2ccccc2s1` (stereo not drawn)?
KCNQ2 enhance: -7.5; KCNQ2 block: -7.5*

What do the screens show for `COc1ccc(C2/C=C\CN(C(=O)Nc3ccccc3-c3ccccc3)CC(=O)N2Cc2ccc(F)cc2)cc1` (stereo not drawn)?
KCNQ2 enhance: -6.4; KCNQ2 block: -6.4*

Results for CC(C)CCNC(=S)Nc1ccc(Br)cc1 ?
KCNQ2 enhance: 5.3*; KCNQ2 block: inactive

Results for O=[N+]([O-])c1ccc(/C=N/Nc2nc(N3CCCCC3)nc(N3CCCCC3)n2)o1 ?
KCNQ2 enhance: -5.6; KCNQ2 block: -5.6*

Results for CCN(CC)c1ccc(/C=N/N2CCN(Cc3ccc(C)cc3)CC2)c(O)c1 ?
KCNQ2 enhance: -6.2; KCNQ2 block: -6.2*

Results for COc1ccccc1N=NC1=C(O)CC(C)(C)CC1=O ?
KCNQ2 block: inactive

Results for COc1cc(CNCc2ccccn2)ccc1OCc1ccc(Cl)c(Cl)c1 ?
KCNQ2 enhance: -5.9; KCNQ2 block: -5.9*

Results for COc1ccc(CC(=O)Nc2ccccc2N2CCOCC2)cc1OC ?
KCNQ2 enhance: 0.11; KCNQ2 block: inactive

How did Cc1cc(C)n(C(=O)c2cccc(S(=O)(=O)N3CCOCC3)c2)n1 do in these assays?
KCNQ2 block: inactive

How did O=C(CNC(c1ccccc1)c1ccccc1)Nc1ccccc1-c1ccccc1 do in these assays?
KCNQ2 enhance: -6.3; KCNQ2 block: -6.3*

How did COCCNC(=O)CNC(=S)N(CCCN1CCOCC1)Cc1cccs1 do in these assays?
KCNQ2 block: inactive

Results for CCOc1ccc(NC(=O)c2c[nH]n3c(=O)cc(C4CCN(C(=O)OC(C)(C)C)CC4)nc23)cc1 ?
KCNQ2 enhance: 8.6*; KCNQ2 block: inactive

Results for O=C(Nc1ccccc1C(=O)O)c1ccc(NC(=O)C2CCCCC2)cc1 ?
KCNQ2 enhance: 0.24; KCNQ2 block: inactive

Results for Cc1ccccc1Cn1c(C(=O)OC(C)C)cc2c1ccn2C ?
KCNQ2 block: inactive

Results for CCc1nnc(NC(=O)CSc2nnc(Cc3cc(=O)[nH]c(=O)[nH]3)n2-c2cccc(OC)c2)s1 ?
KCNQ2 block: inactive

How did Cc1cccnc1NC(=O)NC(=O)c1ccc(C(C)(C)C)s1 do in these assays?
KCNQ2 enhance: 0.32; KCNQ2 block: inactive

Results for Cc1ccc(-c2cc(-c3ccccc3)[nH]c(=S)c2C#N)cc1 ?
KCNQ2 enhance: 4.9; KCNQ2 block: inactive

Results for C=CCn1c(SCC(N)=O)nnc1-c1cccc(Br)c1 ?
KCNQ2 enhance: 0.43; KCNQ2 block: inactive

Results for CCN1C(=O)/C(=C/c2ccc(C)s2)SC1=Nc1ccc(OC)cc1 ?
KCNQ2 enhance: -6.3; KCNQ2 block: -6.3*

How did CCOc1ccc2[nH]c(=O)c(C(c3nnnn3C3CCCCC3)N3CCN(CC)CC3)cc2c1 (stereo not drawn) do in these assays?
KCNQ2 enhance: 0.77; KCNQ2 block: inactive

Results for O=C(Cn1nnc2c(cnn2-c2ccccc2)c1=O)NCc1cccs1 ?
KCNQ2 block: inactive

How did Cc1ccc2cc(CN(Cc3ccco3)C(=O)NCc3ccccc3)c(=O)[nH]c2c1C do in these assays?
KCNQ2 block: inactive

What do the screens show for `O=C(CN1C(=O)COc2ccc(S(=O)(=O)N3CCOCC3)cc21)NCc1ccco1`?
KCNQ2 enhance: 1.5; KCNQ2 block: inactive

What do the screens show for `CN(C)S(=O)(=O)c1ccc(NC(=O)CN2CCN(c3ccccn3)CC2)cc1`?
KCNQ2 enhance: 1.1; KCNQ2 block: inactive

Results for Cc1c(C(=O)NNC(=S)Nc2cccc(Cl)c2)nnn1-c1ccccc1 ?
KCNQ2 block: inactive

How did CC(C)c1nc2c(c(=O)n(C)c(=O)n2C)n1C do in these assays?
KCNQ2 block: inactive

Results for CCCS(=O)(=O)N1CCCC(C(=O)NCCc2cccc(C)c2)C1 (stereo not drawn) ?
KCNQ2 enhance: 0.98; KCNQ2 block: inactive

How did CCCN(CC(=O)Nc1ccccc1C)C(=O)C1CCN(c2ncnc3sc(C)c(C)c23)CC1 do in these assays?
KCNQ2 enhance: -6.8; KCNQ2 block: -6.8*

Results for CC(NC(=O)[C@H](Cc1c[nH]c2ccccc12)NC(=O)[C@@H]1Cc2ccccc2CN1)c1ccccc1 (stereo partly drawn) ?
KCNQ2 enhance: -5.9; KCNQ2 block: -5.9*

Results for COc1ccc(C(=O)OCCN2CCN(C3=NS(=O)(=O)c4ccccc43)CC2)cc1OC ?
KCNQ2 enhance: 0.81; KCNQ2 block: inactive

How did CCCN(C(=O)c1cn(C)c(=O)c2ccccc12)c1ccccc1C do in these assays?
KCNQ2 enhance: 0.79; KCNQ2 block: inactive

Results for COC(=O)c1ccc(S(=O)(=O)NCc2ccccn2)n1C ?
KCNQ2 enhance: 0.01; KCNQ2 block: inactive

How did CCOC(=O)c1ccc(-n2c(CCC(=O)O)ccc2-c2ccc(F)cc2)cc1 do in these assays?
KCNQ2 block: inactive

How did O=C(CCCCCCCC(=O)c1ccccc1)c1ccccc1 do in these assays?
KCNQ2 enhance: -6.2; KCNQ2 block: -6.2*

How did C=CCn1c(SCC(=O)N(CCOC)c2c(N)n(CC(C)C)c(=O)[nH]c2=O)nc2ccccc21 do in these assays?
KCNQ2 block: inactive

Screens: PubChem BioAssay, Johns Hopkins Ion Channel Center
